# Counter-ions that a name gives are not always drawn.
# Tested on: Saccharomyces cerevisiae BY4741 SeMeCo community
# Assay: z-score of subpopulation abundance vs DMSO median, subpopulation auxotrophic for LU; higher = larger share of this subpopulation than in DMSO controls
# Conditions: 10 µM; 24 h; SM minimal medium; subpopulation (auxotrophy): LU
# Method in brief: (§1)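 Automated confocal microscopy of paraformaldehyde-fixed cells was used to follow a Saccharomyces cerevisiae BY4741 community carrying four plasmids, each restoring one auxotrophy and encoding a distinct fluorescent protein. The community was pre-grown overnight to OD600 1.0, diluted to 0.3, and added at 70 µl to 384-well plates acoustically predosed with library drugs (10 µM final) for 24 h of growth in minimal SM medium. Single-auxotroph fluorescent strains set thresholds and autofluorescence correction, and each subpopulation's abundance was scored as a z-score against the vehicle-well median.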
row,Structure (SMILES),z-score of subpopulation abundance
1,NC(=O)Cc1cccc(C(=O)c2ccccc2)c1N [Nepafenac],-0.55
2,CN1C2CCCC1CC(NC(=O)c1nn(C)c3ccccc13)C2 (configuration not stated) [Granisetron],-0.92
3,CN(C)C[C@@H]1CCn2cc(c3ccccc32)C2=C(C(=O)NC2=O)c2cn(c3ccccc23)CCO1,1.13
4,Cc1ccc(-c2ncc(Cl)cc2-c2ccc(S(C)(=O)=O)cc2)cn1 [Etoricoxib],-0.52
5,Cc1ccc(Sc2ccccc2N2CCNCC2)c(C)c1,-0.09
6,CN(C)CCCN1c2ccccc2Sc2ccccc21 [Promazine hydrochloride],0.52
7,CN(C)CCn1nnnc1SCC1=C(C(=O)O)N2C(=O)[C@@H](NC(=O)Cc3csc(N)n3)[C@H]2SC1 [Cefotiam hydrochloride],1.53
8,CN(C)CC(c1ccc(O)cc1)C1(O)CCCCC1 (configuration not stated) [Desvenlafaxine],-0.16
9,Cc1ncc([N+](=O)[O-])n1CCOC(=O)c1ccccc1 [Metronidazole Benzoate],-1.05
10,O=C1C(CC[S+]([O-])c2ccccc2)C(=O)N(c2ccccc2)N1c1ccccc1 (racemic) [(+/-)-Sulfinpyrazone],0.28
11,COc1ccccc1OCC(O)CN1CCN(CC(=O)Nc2c(C)cccc2C)CC1 (configuration not stated) [Ranolazine 2HCl],0.35

# Tested on: Saccharomyces cerevisiae BY4741 SeMeCo community
# Assay: z-score of subpopulation abundance vs DMSO median, subpopulation auxotrophic for LM; higher = larger share of this subpopulation than in DMSO controls
# Conditions: 10 µM; 24 h; SM minimal medium; subpopulation (auxotrophy): LM
# Method in brief: as §1
row,Structure (SMILES),z-score of subpopulation abundance
1,CCCCCOc1ccc(-c2ccc(-c3ccc(C(=O)N[C@H]4C[C@@H](O)[C@@H](O)NC(=O)[C@@H]5[C@@H](O)[C@@H](C)CN5C(=O)[C@H]([C@@H](C)O)NC(=O)[C@H]([C@H](O)[C@@H](O)c5ccc(O)cc5)NC(=O)[C@@H]5C[C@@H](O)CN5C(=O)[C@H]([C@@H](C)O)NC4=O)cc3)cc2)cc1,1.2
2,Cc1ccnc(NS(=O)(=O)c2ccc(N)cc2)n1 [Sulfamerazine],0.88
3,O=C(O)c1cc(-c2ccc(F)cc2F)ccc1O [Diflunisal],-1.23
4,C[C@@H]1[C@H](O)[C@@H](C)/C=C/C=C/C=C/C=C/C=C/C=C/C=C/[C@H](O[C@@H]2O[C@H](C)[C@@H](O)[C@H](N)[C@@H]2O)C[C@@H]2O[C@](O)(C[C@@H](O)C[C@@H](O)[C@H](O)CC[C@@H](O)C[C@@H](O)CC(=O)O[C@H]1C)C[C@H](O)[C@H]2C(=O)O [Amphotericin B],-0.85
5,COC1C(O)CC(=O)OC(C)CC=CC=CC(OC2CCC(N(C)C)C(C)O2)C(C)CC(CC=O)C1OC1OC(C)C(OC2CC(C)(O)C(O)C(C)O2)C(N(C)C)C1O (configuration not stated) [Spiramycin],-0.48
6,CC(C)(O/N=C(\C(=O)N[C@@H]1C(=O)N2C(C(=O)[O-])=C(C[n+]3ccccc3)CS[C@H]12)c1csc(N)n1)C(=O)O [Ceftazidime],-0.09
7,COCCCN1CCC(NC(=O)c2cc(Cl)c(N)c3c2OCC3)CC1 [Prucalopride],-0.04
8,CCOc1cc(NC(C)=O)ccc1C(=O)OC [Ethopabate],0.15
9,CCCSc1ccc2[nH]c(NC(=O)OC)nc2c1 [Albendazole],0.33
10,CN(C)CCN1C(=O)c2cccc3cc(N)cc(c23)C1=O [Amonafide],1.08
11,COc1ccnc(C[S+]([O-])c2nc3cc(OC(F)F)ccc3[nH]2)c1OC (configuration not stated) [Pantoprazole sodium],0
12,CCOC(=O)C1=C(COCCN)NC(C)=C(C(=O)OC)C1c1ccccc1Cl (configuration not stated) [Amlodipine Besylate],6.36
13,CC(C)(C)C(=O)C(Oc1ccc(Cl)cc1)n1ccnc1 (configuration not stated) [Climbazole],0.49
14,COc1cc(N)c(Cl)cc1C(=O)NC1CCN(CCCOc2ccc(F)cc2)CC1OC (configuration not stated) [Cisapride],-0.7
15,COc1ccc2[nH]c([S+]([O-])Cc3ncc(C)c(OC)c3C)nc2c1 (configuration not stated) [Omeprazole],0.56
16,O=C1CCc2cc(OCCCCc3nnnn3C3CCCCC3)ccc2N1 [Cilostazol],-0.83
17,O=c1ccn(C2CC(O)C(CO)O2)c(=O)[nH]1 (configuration not stated) [2-deoxyuridine],0.89
18,O=C1c2cccc3c2[C@H](CCC3)CN1[C@@H]1CN2CCC1CC2 [Palonosetron HCl],-0.39
19,CCCOc1ccc2[nH]c(NC(=O)OC)nc2c1 [Oxibendazole],0.57
20,C[C@]12CC[C@@H]3c4ccc(O)cc4CC[C@H]3[C@@H]1CC[C@@H]2OC(=O)CCC1CCCC1 [Estradiol Cypionate],-0.12
21,COc1ccc2c(c1)c(CC(=O)O)c(C)n2C(=O)c1ccc(Cl)cc1 [Indomethacin],0.16
